Screens: PubChem BioAssay, The Scripps Research Institute Molecular Screening Center
An excerpt weighted towards active compounds, which were near 3.5% of everything screened.
TEAD-YAP inh: TEAD-YAP interaction inhibition. HEK-TIYL cells, TEAD-Gal4/YAP UAS-luciferase luminescence. inhibition, % at 9.12 µM. 640,000 tested, 1.4% active; in the data active = inhibition above about 32%;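 also: 0% = median of test compound wells and 100% = reference inhibitor wells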
MITF primary: blocks human microphthalmia-associated transcription factor; O75030; AlphaScreen MITF homodimerization, bead proximity signal; inhibition, % at 2.6 µM; 650,000 tested, 0.91% active; AID 1259374; in the data active = inhibition above about 50%;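 also: 0% = vehicle wells with protein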
GPR151 ag: human GPR151 activation; PathHunter beta-arrestin GPR151 cells, luminescence; Q8TDV0; 650,000 tested, 1% active; activation, % at 11.2 µM; in the data active = activation above about 4.9%;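 also: 0% = median of compound wells and 100% = cells with positive control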
Target sequence (Q8TDV0 whole entry, looked up): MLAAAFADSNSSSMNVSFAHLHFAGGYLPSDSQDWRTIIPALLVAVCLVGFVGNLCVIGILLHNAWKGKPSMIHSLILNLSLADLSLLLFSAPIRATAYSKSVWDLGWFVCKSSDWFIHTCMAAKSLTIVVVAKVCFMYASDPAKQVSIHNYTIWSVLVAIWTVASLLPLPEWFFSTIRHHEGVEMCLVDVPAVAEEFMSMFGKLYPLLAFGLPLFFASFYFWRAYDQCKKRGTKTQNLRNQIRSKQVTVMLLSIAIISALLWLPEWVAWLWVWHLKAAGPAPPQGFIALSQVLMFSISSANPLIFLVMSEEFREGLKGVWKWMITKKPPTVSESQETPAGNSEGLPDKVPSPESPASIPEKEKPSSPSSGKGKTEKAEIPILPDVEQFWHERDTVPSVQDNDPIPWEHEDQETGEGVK
FBW7 act: human FBW7 E3 ligase activation, primary screen; normalized activity (activation), % at 26.1 µM; 650,000 tested, 0.13% active; AlphaScreen FBW7–phospho-cyclin E peptide binding, activator screen; in the data active = normalized activity above about 1.9%;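 also: purified mutant Fbw7 with reduced substrate affinity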
An asterisk follows results filed as active.

Nc1ccc(OCC[n+]2ccc(CCS(=O)(=O)O)cc2)cc1 was read as TEAD-YAP inh -8.3, MITF primary -0.1, GPR151 ag 0.6 and FBW7 act 0.0.
For CC(=O)c1ccc(NC(=O)CCS(=O)(=O)c2cc3c(cc2C)NC(=O)CO3)cc1 the results were TEAD-YAP inh 5.6, MITF primary 5.6, GPR151 ag 1.0 and FBW7 act -0.3.
COc1ccc(/C=N\Nc2ncccc2[N+](=O)[O-])c(OC)c1 was read as TEAD-YAP inh 41.0*, MITF primary 1.9, GPR151 ag -7.1 and FBW7 act -0.5.
CCOC(=O)c1cccc(NC2C=CS(=O)(=O)C2)c1 (centres undefined) was read as TEAD-YAP inh 62.9*, MITF primary -6.4, GPR151 ag 1.9 and FBW7 act -0.5.
`CC(NCCN1CCNCC1)c1cc(C(C)(C)C)cc2c1CCC2(C)C` (centres undefined) gave TEAD-YAP inh 64.0*, MITF primary -16.8, GPR151 ag -0.8 and FBW7 act 0.6.
For CCn1nc(C)cc1C(=O)N(CC1CCCO1)c1nc2cc(C)cc(C)c2s1 (centres undefined) the results were TEAD-YAP inh 41.1*, MITF primary 14.3, GPR151 ag -1.7 and FBW7 act 0.2.
For COc1cc(OC)cc(C(=O)Nc2nc3ccc4nc(SC)sc4c3s2)c1 the results were TEAD-YAP inh -6.5, MITF primary 3.4, GPR151 ag 1.3 and FBW7 act -0.1.
`O=C(Nc1cccc(O)c1)c1cc(-c2ccc(O)cc2)on1` gave TEAD-YAP inh 65.3*, MITF primary 5.1, GPR151 ag -2.7 and FBW7 act 0.1.
`C=CCN1C(=O)/C(=C/c2cc(C)n(-c3cccc(C(=O)O)c3C)c2C)C(=O)NC1=S` gave TEAD-YAP inh 9.3, MITF primary 53.2*, GPR151 ag 0.1 and FBW7 act 0.0.
`CCOC(=O)C(NC(=O)c1cccc(F)c1)(C1C(=O)N(c2ccccc2)N=C1C)C(F)(F)F` (centres undefined) gave TEAD-YAP inh 2.9, MITF primary -0.3, GPR151 ag 0.7 and FBW7 act -0.2.
For CN1CCN(c2ccc(-c3cccc(C=O)c3)cn2)CC1 the results were TEAD-YAP inh -30.4, MITF primary 8.7, GPR151 ag -5.1 and FBW7 act -0.2.
Screening CCOC(=O)c1c(C)oc2ccc(NS(=O)(=O)c3ccc(C)cc3)cc12 returned TEAD-YAP inh 34.0*, MITF primary 0.3, GPR151 ag 0.4 and FBW7 act -0.1.
For O=S(=O)(c1ccc2ccccc2c1)N1CCCC1 the results were TEAD-YAP inh 0.5, MITF primary -19.2, GPR151 ag -0.2 and FBW7 act -0.1.
`Cc1cc(Sc2nc3c(C)cccn3c(=O)c2C=O)ncn1` gave TEAD-YAP inh -2.1, MITF primary -0.7, GPR151 ag 0.2 and FBW7 act 1.9*.
Screening Cc1cc2nccc(NC(=O)c3c(F)cccc3F)n2n1 returned TEAD-YAP inh 10.4, MITF primary -2.1, GPR151 ag 0.2 and FBW7 act -0.1.
O=c1oc2cc(O)ccc2c2c1CCCC2 was read as TEAD-YAP inh 0.5, MITF primary -3.2, GPR151 ag -2.1 and FBW7 act 0.6.
`C=CCn1c(SCc2ccc(C)cc2)nc2cc(C(=O)NCc3ccco3)ccc2c1=O` gave TEAD-YAP inh -1.5, MITF primary 18.6, GPR151 ag -1.4 and FBW7 act 0.3.
O=[N+]([O-])c1cccc(CN2CCCCCC2)c1 was read as TEAD-YAP inh 1.2, MITF primary 4.3, GPR151 ag -0.2 and FBW7 act -0.2.
For CC1CN(C(=O)NC2CC(=O)N(c3cccc(F)c3)C2)CC(C)O1 (centres undefined) the results were TEAD-YAP inh -6.1, MITF primary -7.8, GPR151 ag 0.3 and FBW7 act -0.1.
OCCCNc1ccc2ncc(-c3cccc(O)c3)n2n1 was read as TEAD-YAP inh 72.0*, MITF primary -10.8, GPR151 ag -0.1 and FBW7 act -0.4.
For COc1ccc2cc(C(=O)CBr)ccc2c1 the results were TEAD-YAP inh 2.0, MITF primary 15.9, GPR151 ag 4.8 and FBW7 act 0.1.
`CCCS(=O)(=O)N1CCCc2ccc(NS(=O)(=O)c3cc(C)ccc3OC)cc21` gave TEAD-YAP inh 1.8, MITF primary -2.9, GPR151 ag -0.1 and FBW7 act 0.0.
For CC1(c2ccco2)NC(=S)N(c2ccccc2)N1 (centres undefined) the results were TEAD-YAP inh -17.8, MITF primary 10.4, GPR151 ag 0.9 and FBW7 act -0.2.
Screening COc1ccc(OC)c(C2C(C#N)=C(N)OC3=C2C(=O)CC(c2ccccc2)C3)c1 (centres undefined) returned TEAD-YAP inh 46.9*, MITF primary 5.5, GPR151 ag 0.2 and FBW7 act 0.0.
`N#Cc1cc2c(cc1NC(=O)c1cc([N+](=O)[O-])ccc1N1CCOCC1)OCO2` gave TEAD-YAP inh 36.0*, MITF primary 14.8, GPR151 ag -2.2 and FBW7 act 0.1.
COc1cc(Nc2nc(NC3CC3)c3ncn(Cc4ccc(C(F)(F)F)cc4)c3n2)cc(OC)c1OC was read as TEAD-YAP inh 46.8*, MITF primary 20.6, GPR151 ag -0.9 and FBW7 act 0.3.
For COc1ccc(C(=O)/C=C/Nc2cccc(O)c2)cc1 the results were TEAD-YAP inh 87.0*, MITF primary -2.4, GPR151 ag -5.6 and FBW7 act -0.2.
For COc1cccc(C(=O)Nc2ccc3oc(-c4ccc(F)cc4Cl)nc3c2)c1 the results were TEAD-YAP inh -16.2, MITF primary -9.5, GPR151 ag 1.8 and FBW7 act -0.1.
For CCC(=O)Nc1ccc2oc(-c3cccc(Br)c3)nc2c1 the results were TEAD-YAP inh 56.7*, MITF primary -18.7, GPR151 ag -3.1 and FBW7 act -0.2.
For Cc1ccc(NC(=O)CN(c2ccc(Br)c(C)c2)S(C)(=O)=O)cc1 the results were TEAD-YAP inh -3.1, MITF primary 8.5, GPR151 ag 1.6 and FBW7 act 0.1.
For CC(=NCc1cccnc1)c1c(C)[nH]n(-c2nc3ccccc3s2)c1=O the results were TEAD-YAP inh 42.2*, MITF primary 7.5, GPR151 ag -8.2 and FBW7 act 0.1.
COc1ccccc1C(=O)NC(=S)Nc1ccc(NC(C)=O)cc1 was read as TEAD-YAP inh -54.1, MITF primary 1.7, GPR151 ag -0.1 and FBW7 act -0.1.
`CC(=O)N1CCC2(CC1)OCc1cc(-c3ccsc3)ccc1O2` gave TEAD-YAP inh 1.4, MITF primary 14.9, GPR151 ag -0.3 and FBW7 act 0.8.
For CC1Oc2ccccc2N(CC(=O)NCc2ccc3c(c2)OCO3)C1=O (centres undefined) the results were TEAD-YAP inh -39.9, MITF primary 3.5, GPR151 ag -0.7 and FBW7 act -0.1.
`COc1cccc(C(=O)/C=C/Nc2ccc(N(C)C)cc2)c1` gave TEAD-YAP inh -8.8, MITF primary 11.1, GPR151 ag -0.5 and FBW7 act -0.3.
For Cc1cccc(OCCOC(=O)c2ccc(S(C)(=O)=O)c([N+](=O)[O-])c2)c1 the results were TEAD-YAP inh 37.6*, MITF primary 7.2, GPR151 ag -0.4 and FBW7 act -0.1.
Screening Cc1ccc2ccc(C(Nc3ccccn3)c3cccnc3)c(O)c2n1 (centres undefined) returned TEAD-YAP inh 9.6, MITF primary 1.5, GPR151 ag -0.8 and FBW7 act -0.1.
